DAX1 inh-1: DAX1 (NR0B1) inhibitors on StAR promoter, primary screen, cell-based, luminescence, SF-1 (NR5A1), full-length DAX-1 | HEK293T StAR-luciferase reporter, SF-1/DAX-1 repression relief | inhibition, % at 6.8 µM | hit rate 1.1% among 370,000 | AID 652010, 2013;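 active means inhibition above the mean over all tested compounds plus 3 SD, cut at about 3.6% in these data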;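 further: 0% = DAX-1 cells with DMSO and 100% = cells lacking DAX-1 with DMSO; higher inhibition means more luminescence from relief of DAX-1 repression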
ssDAF12 agonist: S. stercoralis DAF-12 nuclear receptor activators, primary screen, cell-based, luminescence, HEK293, GRIP1 co-expression, lit1-tk-luc; HEK293 ssDAF-12/GRIP1 lit1-tk-luc reporter; % of 3 µM dafachronic acid response; AID 652126, 2013; Nuclear hormone receptor DAF-12 (Strongyloides stercoralis); hit rate 1% among 370,000; activation, % at 6.8 µM;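 active means activation above the mean over all tested compounds plus 3 SD, cut at about 0.9% in these data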;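 further: 0% = DMSO-only wells and 100% = 3 µM delta7-dafachronic acid wells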
DAX1 inh-2: DAX1 (NR0B1) inhibitors, primary screen, cell-based, HEK293, Gal4-DAX1, luciferase luminescence. inhibition, % at 6.75 µM. hit rate 0.99% among 340,000. Nuclear receptor subfamily 0 group B member 1 (Homo sapiens), P51843. HEK293 Gal4-DAX1 luciferase reporter;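 active means inhibition above the mean over all tested compounds plus 3 SD, cut at about 4.2% in these data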;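 further: 0% = DAX1-transfected cells with DMSO and 100% = empty-vector control cells with DMSO; inhibition shows as a rise in luminescence from relieved DAX1 repression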
hgDAF-12 ag: H. glycines DAF-12 receptor agonists, primary screen, cell-based, luminescence, HEK293, GAL4 fusion, UAS-luciferase. Nuclear hormone receptor DAF-12 (Heterodera glycines), GAL4 fusion. activation, % at 6.8 µM. hit rate 1.8% among 370,000. HEK293 GAL4-hgDAF12 UAS-luciferase reporter, agonist luminescence; normalized to butyrate control;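 active means activation above a cutoff set at the mean of all screened compounds plus 3 SD, cut at about 10% in these data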;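 further: 0% = DMSO wells and 100% = sodium butyrate wells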
hcDAF-12 act: H. contortus DAF-12 nuclear receptor activators, primary screen, cell-based, luminescence, HEK293, lit1-tk-luc reporter | activation, % at 6.8 µM | AID 652067, 2013 | HEK293 hcDAF-12 lit1-tk-luc reporter; 0% DMSO, 100% Δ7-dafachronic acid | hit rate 1.4% among 370,000;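 active means activation above the mean of all tested compounds plus 3 SD, cut at about 5.5% in these data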;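 further: 100% = response to 3 µM Δ7-dafachronic acid high control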
NR1D1 modulator: modulators of Rev-erb alpha DNA binding, primary screen, biochemical, FITC-DNA, fluorescence polarization, uHTS. Nuclear receptor subfamily 1 group D member 1 (Homo sapiens), P20393. activity, % at 10 µM. Rev-erbα–FITC-DNA binding, 90 min. hit rate 0.79% among 370,000. AID 1259318, 2017;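 active means activity above about 14%, limit read from the data; passing the limit was not always enough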;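 further: 0% = DMSO wells with 35 nM protein and 100% = DMSO wells with 750 nM protein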
Target sequence (P20393 whole entry, looked up): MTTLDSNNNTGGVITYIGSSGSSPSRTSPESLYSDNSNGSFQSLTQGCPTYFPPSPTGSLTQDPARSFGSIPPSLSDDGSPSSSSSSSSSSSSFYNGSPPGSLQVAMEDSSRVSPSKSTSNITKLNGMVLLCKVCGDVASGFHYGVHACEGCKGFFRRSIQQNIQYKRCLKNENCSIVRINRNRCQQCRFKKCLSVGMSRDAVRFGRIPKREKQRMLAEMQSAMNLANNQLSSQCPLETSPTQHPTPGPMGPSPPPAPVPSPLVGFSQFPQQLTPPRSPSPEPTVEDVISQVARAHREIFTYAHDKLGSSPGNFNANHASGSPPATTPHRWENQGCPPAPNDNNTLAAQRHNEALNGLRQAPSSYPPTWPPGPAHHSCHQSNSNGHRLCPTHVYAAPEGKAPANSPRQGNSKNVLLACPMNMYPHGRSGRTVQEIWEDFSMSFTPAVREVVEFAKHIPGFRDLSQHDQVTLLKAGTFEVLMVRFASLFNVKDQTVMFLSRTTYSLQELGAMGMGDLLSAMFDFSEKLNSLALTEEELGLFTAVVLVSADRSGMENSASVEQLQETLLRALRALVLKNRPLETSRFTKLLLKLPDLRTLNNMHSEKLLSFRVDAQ
Rev-erbA confirm: modulators of Rev-erb alpha DNA binding, confirmation, biochemical, FITC-DNA, fluorescence polarization, single point; shares compounds with NR1D1 modulator; 90 min; activation, % at 25 µM; hit rate 61% among 3,000;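 active means activation at or above a set limit, or at least 3 SD above the negative control mean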;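 further: 0% = 35 nM protein with DMSO and 100% = 750 nM protein high control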
RORg counter: modulation of RORgamma DNA binding, dose response, counter-screen for Rev-erb alpha modulator project, biochemical, fluorescence polarization, FITC-DNA; purified RORgamma protein-FITC-DNA binding; IC50, µM; shares compounds with NR1D1 modulator; hit rate 8% among 910;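 active means Compounds whose fitted half-maximal concentration for disrupting protein-DNA binding is below 10 micromolar; the record names Rev-erb in its text, so the target is in doubt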
Active calls of the source: *; / = not tested or not shown; ! = not active in a repeat. The list is not random: actives were taken first. Their share in the collection is about 4.8%.

SMILES	DAX1 inh-1	ssDAF12 agonist	DAX1 inh-2	hgDAF-12 ag	hcDAF-12 act	NR1D1 modulator	Rev-erbA confirm	others
O=C(Nc1ccc(O)cc1)c1ccc2c(c1)C(=O)N(N1C(=O)c3ccccc3C1=O)C2=O	-1	-1	1	-1	0	-4	/
Cc1cccc(-c2nc3c(c(=O)c4ccccc4n3C)c(=O)n2-c2ccccc2)c1	1	-1	1	-2	1	40*	29*
CCOc1ccccc1CNCCO	0	-1	1	-2	0	-2	/
Cc1cccc(Cn2cc(COC(=O)N(C)Cc3ccccc3)nn2)c1	0	-1	/	-3	1	-3	/
CCOc1ccc(S(=O)(=O)N(C)c2ccc(OCC(=O)Nc3nc(-c4cc(OC)ccc4OC)cs3)cc2)cc1	-1	-2	-1	-3	-2	25*	30*
Cc1sc(NC(=O)c2ccccc2)c(C(=O)NC(C)C)c1C	0	-2	-1	-1	3	24*	3
C[C@H]1C2CC(OC(=O)Nc3ccc(F)cc3)C(C2)[C@H]2CCCCN21 (stereo partly drawn)	-1	0	/	-3	-1	4	/
CCCn1c(=O)[nH]c(=O)c2c(C(=O)OCC)cc(-c3cccs3)nc21	0	-1	-1	3	2	30*	27*
O=C(Cc1cccc2ccccc12)Nc1ccc(-c2cc3ccccc3oc2=O)cc1	-1	-3	-1	-8	-4	27*	-2
O=C(Cc1c(F)cccc1Cl)Nc1cccnc1	0	-1	0	0	2	6	/
COc1ccccc1NS(=O)(=O)c1cccc(C(=O)NCC(c2ccco2)N2CCCCC2)c1 (stereo not drawn)	-1	-2	-2	-2	-2	3	/
Cc1c(C)c2c(c(C)c1OC(=O)CCC(=O)OCCO)CCC(C)(CCCC(C)CCCC(C)CCCC(C)C)O2 (stereo not drawn)	/	/	/	/	/	3	/
Cc1ccc(S(=O)(=O)N2CCCC(C(=O)Nc3c(C)n(C)n(-c4ccccc4)c3=O)C2)cc1 (stereo not drawn)	-1	-1	/	-3	-2	-5	/
CS(=O)(=O)N1c2ccccc2C[C@H]1Cc1cc2ccccc2o1	/	0	/	1	1	9	/
C=CCn1c(COc2ccc(C)cc2)nnc1SCC(=O)Nc1ccc(Oc2ccccc2)cc1	-1	-2	/	1	-2	-3	/
O=C(NCCc1ccccc1)c1nc2ncccn2n1	0	0	0	-3	-2	3	/
Cc1ccc(CNC(=O)c2cc3c(=O)n(C)c4ccccc4c3n2C)cc1	0	-1	5.6*	0	1	63*	43*	RORg counter=>40
COc1ccccc1NC(=O)c1oc2ccccc2c1NC(=O)c1ccco1	0	-2	0	3	1	27*	13
COc1ccc(NC(=O)c2ccc(C(=O)c3cc(OC)ccc3OC)cc2)cc1	/	/	0	/	/	46*	33*	RORg counter=>40
COc1ccc(OCc2nn3c(-c4ccccc4)nnc3s2)cc1	0	-2	/	0	-2	-2	/
CCC(C)Sc1ccc(-c2nc3ccc(Cl)cn3c2NCc2ccccc2)cc1 (stereo not drawn)	0	-1	0	9	0	26*	15
COc1cccc2c1C(=O)c1c(O)c3c(c(O)c1C2=O)C[C@@](O)(C(C)=O)C[C@@H]3O[C@H]1C[C@H](N)[C@H](O)[C@H](C)O1	-8	-2	-5	-11	-2	28*!	-1
Cn1c(N)c(C(=O)CSc2nn(-c3ccc(F)cc3)c(=S)s2)c(=O)n(C)c1=O	0	-1	-1	-2	-1	42*	42*	RORg counter=>40
COCc1cc(C)nc2sc(C(=O)Nc3ccccc3F)c(N)c12	0	-2	-1	0	-2	2	/
CCc1nc2c(c(SC)nn2-c2ccccc2)c(N)c1C(=O)OC	0	-1	2	-1	-1	26*	7
SMILES	DAX1 inh-1	ssDAF12 agonist	DAX1 inh-2	hgDAF-12 ag	hcDAF-12 act	NR1D1 modulator	Rev-erbA confirm	others
O=c1c(=O)n2c(nn1Cc1ccc(F)cc1)sc1ccccc12	0	-1	-2	1	0	33*	20*
Cc1ccccc1NC(=O)CSc1nnc(-c2ccccc2)n1-c1ccccc1	0	-1	-1	1	-2	37*	21*
CCN(CC(=O)Nc1ccccc1C(F)(F)F)C(=O)CCc1nc2sc3c(c2c(=O)[nH]1)CCCC3	0	0	1	2	0	20*	0
CC(C)CNC(=O)C1(C)CCCCCN1Cc1ccccc1-c1ccccc1 (stereo not drawn)	0	-2	/	0	-3	20*	7
COc1ccc(C(=O)Nc2ccccc2C(=O)NC(Cc2ccc(O)cc2)C(=O)NNC(=O)c2ccccc2Cl)cc1 (stereo not drawn)	0	-2	-1	0	0	24*	19*
CCC[C@@H](/C=C/C(=O)OC(C)(C)C)Sc1ccc(N)cc1	0	0	/	7	-1	1	/
O=C(Nc1ccc2c(c1)OCO2)c1cccc(F)c1	1	0	2	10	1	-9	/
CCOC(=O)[C@]12CCCCC/C=C\1N(Cc1ccc(OC)cc1)C(=O)[C@H]2CC(=O)NCC1CCCCC1	0	-1	/	0	-3	8	/
Cc1cc(C(=O)O[C@H]2CCC[C@@]3(C(=O)N(Cc4ccccc4)c4ccccc43)[C@H]2NC(=O)CCc2ccccc2)no1	-1	-2	/	1	-3	9	/
COc1ccc(N2CCCN(CC(=O)Nc3ccccc3C)CC2)cc1	0	0	/	3	-3	-3	/
COc1cc2cc(C(=O)N(C)Cc3ccccc3)[nH]c2cc1OC	0	0	1	-1	1	31*	12
O=C(/C=C/Nc1ccc(Nc2ccccc2)cc1)c1cccs1	-1	-1	2	1	-1	0	/
O=C1CCCc2nc(N3CCN(c4ccccc4)CC3)ncc21	0	-1	1	2	0	24*	18*
